Sampled rows, rich in hits. Any-hit rate of the full collection: about 2.4%.
C diff growth – blocks growth of Clostridium difficile | Clostridium difficile clinical isolate growth, OD600, 24 h; stronger effect = lower value | 86,000 compounds, 0.25% hits | growth activity, negative = inhibition, % at 16 µg/mL (by protocol);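 active means mean growth activity at or below -80% and every replicate also at or below -80%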
Pf Dd2 inh – blocks growth of Plasmodium falciparum Dd2 parasites. P. falciparum Dd2 growth, SYBR Green, 72 h; stronger effect = lower value. activity change, % at 10 µM. 94,000 compounds, 2.3% hits; in the data active means activity change below about -80%
Hits are given with their value; – = inactive.

SMILES | C diff growth | Pf Dd2 inh
O=C(Cc1ccccc1)N1CC2(C1)[C@H](c1ccccc1)[C@@H](CO)N2Cc1cccc(F)c1 | – | –
Cc1ccc(OC(=O)N(C)C[C@H]2OCc3ccccc3-c3c(n(C)c4ccccc34)C(=O)N([C@@H](C)CO)C[C@@H]2C)cc1 | – | –
c1cc(-c2ccc(C3[C@H]4CNC[C@@H]3N4CC3CC3)cc2)ccn1 (some centres not stated) | – | –
Cc1ccc(OC(=O)N(C)C[C@@H]2OCc3ccccc3-c3c(n(C)c4ccccc34)C(=O)N([C@@H](C)CO)C[C@H]2C)cc1 | – | -83.1
OC[C@H]1Nc2ccc(C#Cc3cccnc3)cc2[C@H]2NCC[C@H]21 | – | -88.4
CN1c2ccc(Br)cc2[C@@H]2NCC[C@@H]2[C@@H]1CO | – | –

Screening results deposited in PubChem BioAssay by Broad Institute.
